Assay outcomes as filed in PubChem BioAssay.
PI4K2A block: inhibitors of human PI4K2A; Q9BTU6; purified PI4K2A, ADP-Glo luminescence, 1 h; hits give low values; activity change, negative = inhibition, % at 76.9 µM; 420,000 tested, 0.13% active; AID 1346378; in the data active means activity change below about -50%; inconclusive means mostly about -30% to -49%;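 further: -100% = wells without enzyme as full effect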
Target sequence (Q9BTU6 whole entry, looked up): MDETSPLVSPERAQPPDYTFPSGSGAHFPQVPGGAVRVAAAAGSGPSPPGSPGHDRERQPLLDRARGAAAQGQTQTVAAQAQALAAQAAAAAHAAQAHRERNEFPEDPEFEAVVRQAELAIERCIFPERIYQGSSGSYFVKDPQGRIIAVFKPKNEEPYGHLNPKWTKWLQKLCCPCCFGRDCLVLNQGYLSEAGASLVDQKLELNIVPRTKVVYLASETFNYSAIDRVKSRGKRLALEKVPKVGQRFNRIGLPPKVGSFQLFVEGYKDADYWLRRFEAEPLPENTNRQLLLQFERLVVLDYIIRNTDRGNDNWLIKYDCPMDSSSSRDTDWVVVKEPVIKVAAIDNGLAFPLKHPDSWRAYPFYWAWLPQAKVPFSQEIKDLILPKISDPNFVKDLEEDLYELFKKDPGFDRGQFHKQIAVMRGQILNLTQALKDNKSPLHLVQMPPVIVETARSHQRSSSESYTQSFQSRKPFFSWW
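ADP-Glo luminescence measured ADP generated by PI4K2A enzyme (4 ug/mL before mixing) with 1.2 mM PI substrate (pre-mix) and 300 microM ATP (pre-mix). Tris pH7.5 buffer with MgCl2, Triton X-100; 1 h reaction at ambient temperature.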
CtBP-E1A blk: CtBP/E1A binding inhibition; AlphaScreen GST-E1A/His-CtBP binding, 1536-well; hits give low values; activity change, % (test concentration not listed); 340,000 tested, 0.49% active; in the data active means activity change below about -65%; inconclusive means mostly about -30% to -63%
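GST-E1A and His-tagged CtBP (125 nM each as 5X stock) were preincubated with pin-transferred compound for 2 h at 37 °C in the dark, then glutathione donor and nickel acceptor beads were added for 1 h before AlphaScreen reading.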
RGS4 inhibitor: inhibitors of human regulator of G protein signaling 4. P49798. Transcreener GDP fluorescence polarization, RGS4-accelerated GTP hydrolysis. Potency, µM (highest dose often 114 µM), inactives show at the highest dose activity change, negative = inhibition, hits mostly inhibitors. 390,000 tested, 0.039% active. AID 504845; further: potency means the concentration at half of the fitted maximal effect; nearly all actives have a fitted effect of over 75% in size
Target sequence (P49798 whole entry, looked up): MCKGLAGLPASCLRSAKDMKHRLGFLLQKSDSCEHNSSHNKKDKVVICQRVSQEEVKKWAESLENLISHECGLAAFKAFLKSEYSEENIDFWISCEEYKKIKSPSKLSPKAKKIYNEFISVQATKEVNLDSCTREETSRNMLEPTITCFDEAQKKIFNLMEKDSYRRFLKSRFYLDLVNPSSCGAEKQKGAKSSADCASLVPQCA
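MLSMR compounds (23 nl, pin-transferred) preincubated 10 min at room temperature with a 500nM (2x) first reagent, then RGS4 at 900nM (2x) plus Transcreener GDP mix added; fluorescence polarization (620/688 nm) read before and after 90 min at 30 °C.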
Six1-Eya2 blk: inhibitors of human Six1/Eya2 interaction | AlphaScreen GST-Six1/His-Eya2 binding, biochemical; hits give low values | Q15475+O00167 | AID 651725 | activity change, % (no concentration beside the values) | 360,000 tested, 0.56% active; in the data active means activity change below about -65%; inconclusive means mostly about -30% to -63%
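GST-Six1 + His-Eya2 (5X stock: 250/500 nM); Tris pH 8.0, 300 mM NaCl, 0.05% BSA, 0.02% Tween 20; GSH donor/Ni acceptor beads; 1 h 37 °C dark; AlphaScreen readout.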
Eya2 phos inh: blocks the phosphatase activity of human Eya2. AID 488837. 330,000 tested, 0.006% active. Potency, µM (series often up to 76.9 µM), for inactives: top-dose activity, negative = inhibition, usual class: inhibitors. recombinant Eya2, OMFP fluorescence dephosphorylation (OMFP is methylfluorescein phosphate); further: potency means the concentration at half of the fitted maximal effect
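Eya2 protein (added as 0.2 uM solution) was preincubated with compound for 10 min at ambient temperature in 50 mM HEPES pH 7.5, 50 mM NaCl, 5 uM MgCl2, 0.05% BSA, 1 mM DTT. OMFP (added at 50 uM) then reacted 10 min; fluorescence read at 485/525 nm.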
USP2a block: USP2a (human) protease inhibition | 330,000 tested, 0.01% active | AID 463254 | USP2 core, Ub-CHOP2 coupled fluorogenic reporter, 485/531 | Potency, µM (top dose mostly 38.3 µM), for the others: top-dose activity change, negative = inhibition, most hits filed as inhibitors;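 further: potency means the concentration at half of the fitted maximal effect; plate controls were DMSO wells for no effect and full inhibition by NEM control for full effect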
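Cell-free coupled assay: 10nM USP2 core preincubated 30min RT with compound in Tris-HCl pH 8.0/CaCl2/CHAPS buffer, then 25nM Ub-CHOP2 and 25nM reporter substrate; fluorescence (Ex 485/Em 531) read after 60min RT, normalized to NEM inhibition, concentration-response curves fitted.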
* = called active by the depositor; ? = inconclusive; nt = not tested or not shown; [ ] = dose if it differs, or a comment. Most compounds without a hit are left out; they make up all but 0.72% or so of the library. Unless noted, the call rests on the fitted dose curve; in most records, active means well fitted curve in the direction sought with a large enough effect; inconclusive means small, poorly fitted or top-dose-only effect, or another doubt; inactive means no such curve, though single readings can be large; an effect the other way counts as inactive or inconclusive. Unless noted, on the % scale 0 is the no-effect control and ±100 the full control effect.

SMILES	PI4K2A block	CtBP-E1A blk	RGS4 inhibitor	Six1-Eya2 blk	Eya2 phos inh	USP2a block
c1ccc(-c2nc(NCc3ccco3)c3ccccc3n2)nc1	-17	-81*	5%[11.4 µM]	-81*	10%	2%
COc1cc(/C=C2/SC(N)=NC2=O)ccc1Oc1ccc([N+](=O)[O-])cc1[N+](=O)[O-]	0	-8	-98%	-2	-7%	0%
Cc1ccc(NC2=C(N3CCOCC3)C(=O)c3ccccc3C2=O)cc1	?	-92*	-3%	-89*	-24%	3%
COc1cc([N+](=O)[O-])cc(/C=N/NC(=O)Cn2nc(C)cc2C)c1O	0	?	11%	-91*	-22%	-3%
O=[N+]([O-])c1cccc(/C=N/Nc2nc(NCc3ccccc3)nc(N3CCOCC3)n2)c1O	-5	-67*	13%	-94*	-8%	1%
Cc1ccc(-n2nnc(-c3cccnc3)n2)cc1	-1	8	5%	1	nt	nt
CCOC(=O)C1=C(C)NC(C)=C(C(=O)OCC)C1c1ccncc1	-76*	13	nt	9	nt	nt
CC1(C(=O)NS(=O)(=O)c2ccccc2Cl)CCN1C(=O)Cc1cc(F)ccc1F (stereo unspecified)	1	3	nt	13	nt	nt
COc1cccc(NC(=O)CCc2c(C)nc3nc(CNC(=O)c4cccc(F)c4)nn3c2C)c1	0	-76*	24%	?	2%	3%
CCCCC/C=C\C\C=C/C=C/C=C/[C@@H](SC[C@H](N)C(=O)NCC(=O)O)[C@@H](O)CCCC(=O)O	nt	nt	27µM*	nt	nt	nt
Oc1ccc(/C=C/c2ccccc2F)c2cccnc12	1	nt	nt	nt	nt	nt
COc1ccc(CN2C[C@@H](CO)O[C@@H](n3cnc4c(NCCN(C)C)ncnc43)C2)cc1	-1	1	nt	1	nt	nt
O=C(NC(=S)Nc1ccc(N2CCCCC2)cc1)c1cccs1	-11	?	?	-67*	-10%	1%
S=C(Nc1ccc(Cl)cc1)c1nc2ccccc2[nH]1	7	?	-8%	-73*	-19%	-1%
O=S(=O)(Nc1ccc(Cc2ccncc2)cc1)c1ccc(Cl)cc1	-1	19	10%	6	-1%	1%
Cc1oc2c(c1C(=O)c1ccccc1)C(=O)C(=O)c1ccccc1-2	-64*	?	?	?	23%	4%
Cc1ccc(-c2csc3nc4c5ccccc5c(NCCCN(C)C)nn4c(=O)c23)cc1	0	?	5%	-67*	-4%	-1%
Cc1ccc(Nc2cc(C)nn2-c2nc(C)cc(C)n2)cc1	-8	-29	-9%	-29	-5%	-6%
CC(=NCc1ccncc1)C1=C(O)c2ccccc2C1=O	nt	nt	nt	nt	12%	4%
Cc1cc(C(=O)Nc2nc(-c3ccccn3)cs2)ccc1[N+](=O)[O-]	-2	-14	-46%	-71*	-4%	-6%
CCC(=O)N1CCc2cc(Br)cc(S(=O)(=O)N3CCCC(C(=O)NCc4cccc(OC)c4)C3)c21 (stereo unspecified)	1	nt	14%	nt	nt	nt
O=C(O)c1ccc(CSc2nnnn2-c2ccc(F)cc2)cc1	3	7	28%	-5	3%	0%
COc1ccc(Cn2c(N)c(C#N)c3nc4ccccc4nc32)cc1OC	-27	-23	-7%	-16	-10%	3%
Cc1nn2c(-c3ccco3)nnc2c2ccccc12	3	-20	-7%	-18	nt	nt
CCOc1ccc(C(=O)Nc2cc(C)ccn2)cc1	-72*	1	?	5	-6%	0%
SMILES	PI4K2A block	CtBP-E1A blk	RGS4 inhibitor	Six1-Eya2 blk	Eya2 phos inh	USP2a block
NC(Cc1ccc(F)cc1)c1csc(Nc2cc(NCc3ccco3)ncn2)n1 (stereo unspecified)	-8	-76*	nt	?	nt	nt
COc1ccc2nc(C)cc(SCC(=O)N/N=C/c3ccc(O)cc3O)c2c1	-5	-70*	-15%	-74*	3%	1%
Cc1ccc2c(c1)c1c(c(=O)n(-c3ccccc3)c(=O)n1CC(=O)c1ccc(F)cc1)n2C	-1	nt	20%	nt	nt	nt
CCc1n[nH]c(=S)n1/N=C/c1ccccn1	-4	-2	3%	1	9%	1%
Cc1ccccc1NC(=O)CSc1nnc(-c2ccco2)c(-c2ccco2)n1	?	-17	?	?	11%	?
COc1ccc2c(CNCc3ccco3)c(C(=O)O)n(Cc3ccc(F)cc3Cl)c2c1	6	nt	-14%	nt	nt	nt
O=[N+]([O-])c1ccc(/C=N/Nc2ccccn2)cc1	-3	-13	10%	0	2%	0%
Nc1cc(C(=O)O)c(N)c2c1C(=O)c1ccccc1C2=O	-55*	-92*	-56%[11.4 µM]	-80*	?	?
CCOc1ccccc1C(=O)NC(C(=O)OCn1nnc2ccccc2c1=O)C(C)C (stereo unspecified)	-5	6	nt	7	nt	nt
CN(C)c1ccc(/C=N/N(CCO)C2=NS(=O)(=O)c3ccccc32)cc1	5	nt	-1%	-67*	-6%	?
COc1ccc(NC(=O)c2cccc(N3C(=O)c4ccc(C(=O)Nc5ccc(OC)c(O)c5)cc4C3=O)c2)cc1O	-3	-66*	-9%	?	5%	-1%
COc1cc(/C=N/Nc2cc(C)nc(NS(=O)(=O)c3ccc(C)cc3)n2)ccc1O	-3	-19	22%	?	0%	3%
Oc1c(C(c2ccccn2)N2CCCCC2)cc(Cl)c2cccnc12 (stereo unspecified)	7	-93*	-19%[56.9 µM]	-92*	-1%	5%
COc1ccccc1C(=O)O/N=C(\N)c1ccccn1	-12	-4	7%	0	1%	-1%
NC1=C(Br)C(=O)c2ncccc2C1=O	?	-3	?	?	nt	nt
Cc1occc1C(=O)N/N=C/c1c(O)ccc2ccccc12	-22	-28	-3%	-23	-4%	-8%
CCOC(=O)C1=C(CS(=O)(=O)c2c(C)cc(C)cc2C)NC(=O)NC1c1cccc(OC)c1 (stereo unspecified)	-1	nt	-36%	nt	nt	nt
